The results in this text go back to the supplement of paper PMC5919970.

Counter-ions that a name gives are not always drawn. Over roughly 2,000 compounds, “fractional viability relative to vehicle” has its median near 0.91; the lowest 2% begin near 0.045. The sample holds the lowest values, similar compounds and a random draw of the others, so the mix is not that of the screen.

The test has as its system TYKNU. The test is described as follows: fractional viability relative to vehicle; TYKNU is a high-grade serous ovarian cancer line; higher = less growth inhibition. Particulars: 72 h. In a few lines: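 TYKNU control cells or lentiCRISPRv2 knockout derivatives were plated at 500 cells per well in duplicate into drug-stamped 384-well plates holding a ~2100-compound library at 2 or 10 μM. Culture was in RPMI 1640 with 10% FBS at 37 °C in 5% CO2, with 72 h of drug treatment. Viability was measured by Cell Titer Glo luminescence, and the averaged duplicate treatment wells were normalised to duplicate control wells at the same plate position.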

Setting [1] is: 2uM, genotype: DNM1L knockout (sgDNM1L #1).
The mark [2] stands for this setting: 2uM, genotype: sgCTRLA1 (non-targeting control).
The mark [3] stands for this setting: 10uM, genotype: DNM1L knockout (sgDNM1L #1).
The mark [4] stands for this setting: 10uM, genotype: sgCTRLA1 (non-targeting control).

Regarding `N#C/C(=C\c1ccc(O)c(O)c1)C(=O)NCc1ccccc1` [AG-490 (Tyrphostin B42)], the fractional viability under setting [1] amounted to 0.921, the fractional viability under setting [2] turned out to be 1.01, the fractional viability under setting [3] worked out at 0.84 and the fractional viability under setting [4] was 0.99.
The matching figures for `C[C@H](NC(=O)/C(C#N)=C/c1cccc(Br)n1)c1ccccc1`: 0.9, 0.999, 0.0615 and 0.0707.
The matching figures for `CCC[C@H](NC(=O)/C(C#N)=C/c1cccc(Br)n1)c1ccccc1` [Degrasyn (WP1130)]: 0.0738, 0.0639, 0.0286 and 0.026.
The matching figures for `O=C(Nc1cccc(Cl)c1)Nc1ncc(CCNc2ncnc3ccsc23)s1` [SNS-314 Mesylate]: 0.705, 0.722, 0.644 and 0.404.
Consider `O=C(c1cncc(Br)c1)N1CCC(N2CCCC2)CC1`, for which the fractional viability is, setting by setting: under setting [1], 0.816; under setting [2], 0.901; under setting [3], 0.828; under setting [4], 0.765.
In the same order, the values of `O=C(c1ccc(Nc2nccc(-c3cc4ccccc4s3)n2)cc1)N1CCC(N2CCCC2)CC1` [IKK-16 (IKK Inhibitor VII)] are 0.942, 0.839, 0.0381 and 0.0277.
In the same order, the values of `O=C(c1ccc(C(=O)N2CCC(N3CCCC3)CC2)c(Nc2ccccc2)c1)N1CCC(N2CCCC2)CC1` are 0.857, 1, 0.708 and 0.973.
The matching figures for `NC[C@H](O)c1ccc(O)c(O)c1` [Noradrenaline bitartrate monohydrate]: 0.847, 0.96, 0.592 and 0.84.
For the compound `O=C(/C=C/C=C/c1ccc2c(c1)OCO2)N1CCCCC1` [Piperine], the fractional viability is, setting by setting: under setting [1], 0.998; under setting [2], 1.08; under setting [3], 0.915; under setting [4], 1.03.
Take `O=C(O)Cc1ccccc1Nc1c(Cl)cccc1Cl` [Diclofenac Sodium]: the fractional viability was found to be 1.12 under setting [1], 0.938 under setting [2], 0.917 under setting [3] and 0.967 under setting [4].
Take `O=C(O)Cc1ccccc1Nc1c(Cl)cccc1Cl` [Diclofenac Potassium]: the fractional viability came out at 1.17 under setting [1], 1.13 under setting [2], 0.876 under setting [3] and 1.07 under setting [4].
In the same order, the values of `O=C(O)Cc1ccccc1Nc1c(Cl)cccc1Cl` [Diclofenac Diethylamine] are 1, 1.03, 0.893 and 1.14.
In the same order, the values of `CN(C)c1ccc(-c2nc3ncc(Cl)c(N4CCN(CC(=O)Nc5nccs5)CC4)c3[nH]2)cc1` are 1.15, 0.937, 0.395 and 0.714.
The matching figures for `O=C1c2c(O)cc(O)cc2OC(c2ccc(O)c(O)c2)C1O` (stereo not given) [Taxifolin (Dihydroquercetin)]: 1.04, 1.15, 0.951 and 1.06.
With `COc1ccc(-c2cc3c(C)nc(N)nc3n([C@H]3CC[C@H](OCCO)CC3)c2=O)cn1`, the fractional viability reads like this: under setting [1], 0.141; under setting [2], 0.165; under setting [3], 0.0585; under setting [4], 0.0406.
In the same order, the values of `COc1cccc(-c2cc(F)ccc2C2Cc3nc(N)nc(C)c3C(=O)N2)n1` (stereo not given) are 0.241, 0.191, 0.227 and 0.201.
Turning to `CCN1C[C@H](C)n2c(c(O)c3c(=O)n(Cc4ccc(F)c(Cl)c4)nc(C(=O)NC)c32)C1=O`, the fractional viability runs as follows: under setting [1], 1.07; under setting [2], 1.2; under setting [3], 0.793; under setting [4], 1.12.
Take `N[C@H]1CC[C@H](N[C@@H]2C[C@H]2c2ccccc2)CC1`: the fractional viability turned out to be 0.777 under setting [1], 0.909 under setting [2], 0.758 under setting [3] and 0.712 under setting [4].
For the compound `Cc1cc(OCc2nnc(SC3CCCC3)n2-c2cccnc2)ccc1-c1ccc(S(C)(=O)=O)cc1`, the fractional viability came to 0.545 under setting [1], 0.46 under setting [2], 0.0437 under setting [3] and 0.0922 under setting [4].
The matching figures for `CC(C)[C@H](O)C(=O)N[C@@H](C)C(=O)N[C@@H]1C(=O)N(C)CCc2ccccc21`: 1.04, 1.25, 0.949 and 1.15.
`Cc1ccc(S(=O)(=O)c2ccc([N+](=O)[O-])o2)cc1`: the fractional viability reads like this: under setting [1], 0.0323; under setting [2], 0.012; under setting [3], 0.0126; under setting [4], 0.00867.
The matching figures for `NC(=O)c1ccc(-c2nc(-c3ccccn3)c(-c3ccc4c(c3)OCO4)[nH]2)cc1`: 1.32, 1.08, 1.16 and 0.957.
For `COc1ccccc1OCC(O)COC(N)=O` (stereo not given) [Methocarbamol], the fractional viability under setting [1] was determined as 1.02, the fractional viability under setting [2] worked out at 1.16, the fractional viability under setting [3] turned out to be 0.9 and the fractional viability under setting [4] is 1.
In the same order, the values of `O=C(NC[C@H](O)CO)c1ccncc1Nc1ccc(I)cc1F` are 0.333, 0.318, 0.212 and 0.205.
The matching figures for `CCCSc1nc(N[C@@H]2C[C@H]2c2ccc(F)c(F)c2)c2nnn([C@@H]3C[C@H](OCCO)[C@@H](O)[C@H]3O)c2n1` [Ticagrelor]: 0.944, 1.12, 0.492 and 0.903.
With `CCN(CC)C(=S)SSC(=S)N(CC)CC` [Disulfiram], the fractional viability came to 0.456 under setting [1], 0.291 under setting [2], 0.0708 under setting [3] and 0.0241 under setting [4].
`CC(=O)N1c2ccc(-c3ccc(C(=O)O)cc3)cc2[C@H](Nc2ccc(Cl)cc2)C[C@@H]1C` returned a fractional viability under setting [1] of 0.281, a fractional viability under setting [2] of 0.395, a fractional viability under setting [3] of 0.237 and a fractional viability under setting [4] of 0.208.
In the same order, the values of `CNCc1ccc(C)c(NC(=O)c2ccc(Nc3nc(-c4ccccc4)c4ccccc4n3)cc2)c1` are 0.752, 1.03, 0.0487 and 0.0706.
The matching figures for `CC(=O)Nc1ccc(C(=O)Nc2ccccc2N)cc1` [CI994 (Tacedinaline)]: 0.966, 0.965, 0.456 and 0.675.
In the same order, the values of `Cc1cc(Nc2ccc(NC(=O)c3ccc(Nc4ccnc5ccccc45)cc3)cc2)nc(N)n1` are 0.0197, 0.0121, 0.0121 and 0.00969.
